Measured values published in PubChem BioAssay (Tox21).
Records with an inconclusive call do not appear. Activity calls are given as the source filed them. Unless noted, calls come from the whole dose curve.

Legend:
[1] = Nuclear factor erythroid 2-related factor 2/antioxidant responsive element (Nrf2/ARE) small molecule agonists: qHTS cell viability counter screen in human keratinocytes (AID 1919968; active = well fitted curve in the direction sought with a large enough effect in the repeat runs; an effect the other way counts as inactive or inconclusive; note: nearly all actives have a fitted effect of over 55% in size)
Outline: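 Cytotoxicity was multiplexed with the Nrf2/ARE luciferase assay in the same wells. Stably transfected HaCaT keratinocytes were treated with test compounds for 23 h at 37 C. Cell viability was then measured by CellTiter-Fluor fluorescence.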

[2] = Nuclear factor erythroid 2-related factor 2/antioxidant responsive element (Nrf2/ARE) small molecule agonists: luciferase reporter gene qHTS assay in human keratinocytes (AID 1919969); note: nearly all actives have a fitted effect of over 35% in size
[3] = molecular target: Gonadotropin-releasing hormone receptor (Homo sapiens) (UniProt P30968); test: Human gonadotropin-releasing hormone receptor (GnRHR) small molecule agonists, calcium flux assay in GnRHR-HEK293 cells (AID 1920063); note: nearly all actives have a fitted effect of over 35% in size
Chain of Gonadotropin-releasing hormone receptor (Homo sapiens) (P30968 whole entry, looked up): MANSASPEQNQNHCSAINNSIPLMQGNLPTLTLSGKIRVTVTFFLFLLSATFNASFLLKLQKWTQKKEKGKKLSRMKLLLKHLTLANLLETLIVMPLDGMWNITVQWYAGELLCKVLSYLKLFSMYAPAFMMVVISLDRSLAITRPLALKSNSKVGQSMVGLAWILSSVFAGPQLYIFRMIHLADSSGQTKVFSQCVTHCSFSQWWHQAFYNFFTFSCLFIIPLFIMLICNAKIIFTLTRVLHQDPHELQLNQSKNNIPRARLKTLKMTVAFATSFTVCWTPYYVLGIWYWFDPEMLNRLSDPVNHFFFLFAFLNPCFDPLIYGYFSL
Outline: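 Agonist activity was measured as intracellular calcium flux in HEK293 cells engineered to stably express human GnRHR. After dye loading for 1 hour at 37 C, compounds in DMSO were added and fluorescence was followed for 3 minutes.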

[4] = molecular target: KiSS-1 receptor (Homo sapiens) (UniProt Q969F8); test: Human kisspeptin (KISS1R) small molecule agonists, calcium flux assay in KISS1R-HEK293 cells (AID 1920064; active = well fitted curve in the direction sought with a large enough effect in the repeat runs; an effect the other way counts as inactive or inconclusive)
Chain of KiSS-1 receptor (Homo sapiens) (Q969F8 whole entry, looked up): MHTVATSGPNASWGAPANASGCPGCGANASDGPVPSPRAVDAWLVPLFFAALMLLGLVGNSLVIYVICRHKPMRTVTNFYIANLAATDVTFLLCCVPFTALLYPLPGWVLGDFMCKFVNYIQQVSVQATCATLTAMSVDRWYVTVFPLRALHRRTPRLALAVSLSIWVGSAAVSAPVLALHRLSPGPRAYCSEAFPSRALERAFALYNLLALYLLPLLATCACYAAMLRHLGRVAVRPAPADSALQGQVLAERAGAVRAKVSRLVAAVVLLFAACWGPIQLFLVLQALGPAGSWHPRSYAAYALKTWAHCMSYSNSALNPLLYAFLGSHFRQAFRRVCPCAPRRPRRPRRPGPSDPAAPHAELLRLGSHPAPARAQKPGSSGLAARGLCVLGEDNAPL
Outline: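 Agonist activity is monitored as intracellular calcium rise in engineered HEK293 cells carrying human KISS1R. Cells are dye-loaded for 1 h at 37 C before compound addition, and fluorescence is recorded for 3 min.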

[5] = G protein-coupled receptor (GPCR) small molecule agonists, calcium flux assay: HEK293 wild type cell line counter screen (AID 1920065)
Outline: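 Seed cells, incubate 18 h (37 C, 5% CO2); add calcium dye, 1 h at 37 C; pin-transfer compounds, ATP control or DMSO; read fluorescence 480/540 nm each second for 3 min.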

[6] = p53 small molecule agonists, cell-based qHTS assay with human liver microsomes: qHTS cell viability counter screen (AID 1963579); note: nearly all actives have a fitted effect of over 45% in size
Outline: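 Tox21 library compounds, delivered from DMSO stocks, were tested on p53RE-bla cells together with 0.5 mg/mL human liver microsomes and 0.5 mg/mL NADPH (final) over 16 h at 37 C; CellTiter-Glo luminescence served as the cytotoxicity measure.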

[7] = p53 small molecule agonists, cell-based qHTS assay: qHTS cell viability counter screen (AID 1963581); note: nearly all actives have a fitted effect of over 45% in size
Outline: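 Viability was counter-screened in parallel with the p53 agonist reporter by measuring intracellular ATP luminescence in the same HCT-116 p53RE-bla wells after 16 h compound treatment at 37 C.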

[8] = molecular target: 5-hydroxytryptamine receptor 2A (Homo sapiens) (UniProt P28223); test: 5-hydroxytryptamine receptor 2A (HTR2A) small molecule antagonists, cell-based qHTS assay (AID 1963586); note: nearly all actives have a fitted effect of over 45% in size
Chain of 5-hydroxytryptamine receptor 2A (Homo sapiens) (P28223 whole entry, looked up): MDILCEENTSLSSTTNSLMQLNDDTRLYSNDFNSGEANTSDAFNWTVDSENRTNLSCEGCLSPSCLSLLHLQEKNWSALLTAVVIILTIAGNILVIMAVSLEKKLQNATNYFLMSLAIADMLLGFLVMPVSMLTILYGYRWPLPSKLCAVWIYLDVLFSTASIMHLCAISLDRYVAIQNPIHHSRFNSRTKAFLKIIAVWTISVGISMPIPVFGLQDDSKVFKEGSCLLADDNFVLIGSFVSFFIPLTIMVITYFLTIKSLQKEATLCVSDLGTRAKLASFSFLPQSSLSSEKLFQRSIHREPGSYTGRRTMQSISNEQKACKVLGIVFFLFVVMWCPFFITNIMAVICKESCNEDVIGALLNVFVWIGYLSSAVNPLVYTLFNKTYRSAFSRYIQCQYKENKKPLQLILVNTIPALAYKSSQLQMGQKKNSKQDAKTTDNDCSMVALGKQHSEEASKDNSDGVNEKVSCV
Outline: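 CHO cells stably expressing human HTR2A were plated for 18 h at 37 C, then loaded with calcium dye for 1 h. Compounds were preincubated 5 min at room temperature before DOI (4 nM solution) was added. Kinetic fluorescence was read for 3 min.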

[9] = molecular target: 5-hydroxytryptamine receptor 2A (Homo sapiens) (UniProt P28223); test: 5-hydroxytryptamine receptor 2A (HTR2A) small molecule agonists, cell-based qHTS assay (AID 1963587); note: nearly all actives have a fitted effect of over 30% in size
Outline: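 CHO cells stably expressing human HTR2A, plated 18 h, loaded with calcium dye 1 h at 37 C. Agonist mode: compounds added and intracellular calcium fluorescence recorded kinetically for 2 min at 1 sec intervals.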

[10] = molecular target: Muscarinic acetylcholine receptor M1 (Homo sapiens) (UniProt P11229); test: Cholinergic receptor muscarinic 1 (CHRM1) small molecule antagonists, cell-based qHTS assay (AID 1963588); note: nearly all actives have a fitted effect of over 40% in size
Chain of Muscarinic acetylcholine receptor M1 (Homo sapiens) (P11229 whole entry, looked up): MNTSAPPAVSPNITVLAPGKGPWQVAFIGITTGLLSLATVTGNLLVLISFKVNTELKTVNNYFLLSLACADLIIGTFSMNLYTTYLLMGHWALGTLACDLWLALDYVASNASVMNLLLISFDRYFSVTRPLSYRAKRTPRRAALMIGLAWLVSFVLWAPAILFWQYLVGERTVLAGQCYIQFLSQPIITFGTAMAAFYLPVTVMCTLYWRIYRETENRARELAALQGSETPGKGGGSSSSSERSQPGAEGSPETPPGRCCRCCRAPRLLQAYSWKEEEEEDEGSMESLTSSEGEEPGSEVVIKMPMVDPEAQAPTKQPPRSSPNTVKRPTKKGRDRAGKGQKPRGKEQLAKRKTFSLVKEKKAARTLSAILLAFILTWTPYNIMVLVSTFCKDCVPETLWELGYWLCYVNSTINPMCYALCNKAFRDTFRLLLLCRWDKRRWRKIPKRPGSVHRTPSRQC
Outline: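 Compounds were tested at 15 concentrations in three independent runs. Dye-loaded CHRM1-CHO cells were exposed 5 min at room temperature before stimulation by acetylcholine added at 50nM. Intracellular calcium was read kinetically on FDSS for 3 min.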

[11] = molecular target: Muscarinic acetylcholine receptor M1 (Homo sapiens) (UniProt P11229); test: Cholinergic receptor muscarinic 1 (CHRM1) small molecule agonists, cell-based qHTS assay (AID 1963589); note: nearly all actives have a fitted effect of over 35% in size
Outline: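 Cells were plated and incubated 18 h at 37 C/5% CO2, loaded with calcium dye for 1 h at 37 C, then treated with compounds in DMSO. Fluorescence was recorded kinetically at 1 sec intervals.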

[12] = cAMP Responsive Elements (CRE) small molecule agonists, cell-based qHTS assay (AID 1963590)
Outline: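 Cells carrying a CRE-driven beta-lactamase reporter (HEK 293T) are seeded, incubated overnight (18 h), and treated with test compounds for 3 h at 37 C; reporter activity is then detected with a FRET substrate after 2 h at room temperature.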

[13] = cAMP Responsive Elements (CRE) small molecule antagonists, cell-based qHTS assay (AID 1963591; active = well fitted inhibition curve with a large enough effect in the signal ratio in the repeat runs, not every such curve was filed as active; the % refers to the signal ratio)
Outline: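 Cells (CRE-bla HEK 293T, DMEM with 10% dialyzed FBS and 25 mM HEPES) are seeded and incubated 18 h. Compounds are added with NKH477 agonist at 0.25 uM final for 3 h, then FRET substrate for 2 h.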

[14] = molecular target: Beta-2 adrenergic receptor (Homo sapiens) (UniProt P07550); test: Adrenergic beta2 receptor (ADRB2) small molecule agonists, cell-based qHTS assay (AID 1963593);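 note: CHO cells stably overexpressing human ADRB2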
Chain of Beta-2 adrenergic receptor (Homo sapiens) (P07550 whole entry, looked up): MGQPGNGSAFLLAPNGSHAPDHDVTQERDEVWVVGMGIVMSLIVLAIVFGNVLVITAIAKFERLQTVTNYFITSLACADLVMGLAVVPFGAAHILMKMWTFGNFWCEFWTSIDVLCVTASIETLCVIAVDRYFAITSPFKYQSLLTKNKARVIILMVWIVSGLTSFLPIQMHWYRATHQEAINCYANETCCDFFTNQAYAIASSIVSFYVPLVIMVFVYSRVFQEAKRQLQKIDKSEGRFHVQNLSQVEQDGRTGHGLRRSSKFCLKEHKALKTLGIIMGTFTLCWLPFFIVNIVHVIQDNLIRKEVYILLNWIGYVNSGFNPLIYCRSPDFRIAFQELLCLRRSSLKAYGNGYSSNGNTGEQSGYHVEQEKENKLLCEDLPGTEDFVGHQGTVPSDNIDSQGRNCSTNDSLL
Outline: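 CHO cells stably over-expressing ADRB2 were plated overnight at 37C, then dosed with compounds plus a stimulation mix containing 100uM IBMX and 25uM Ro-20-1724 for 0.5hr at room temperature. cAMP was measured by HTRF competition, 1hr.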

[15] = molecular target: D(2) dopamine receptor (Homo sapiens) (UniProt P14416); test: Dopamine D2 receptor (DRD2) small molecule agonists, cell-based qHTS assay (AID 1963594); note: nearly all actives have a fitted effect of over 35% in size
Chain of D(2) dopamine receptor (Homo sapiens) (P14416 whole entry, looked up): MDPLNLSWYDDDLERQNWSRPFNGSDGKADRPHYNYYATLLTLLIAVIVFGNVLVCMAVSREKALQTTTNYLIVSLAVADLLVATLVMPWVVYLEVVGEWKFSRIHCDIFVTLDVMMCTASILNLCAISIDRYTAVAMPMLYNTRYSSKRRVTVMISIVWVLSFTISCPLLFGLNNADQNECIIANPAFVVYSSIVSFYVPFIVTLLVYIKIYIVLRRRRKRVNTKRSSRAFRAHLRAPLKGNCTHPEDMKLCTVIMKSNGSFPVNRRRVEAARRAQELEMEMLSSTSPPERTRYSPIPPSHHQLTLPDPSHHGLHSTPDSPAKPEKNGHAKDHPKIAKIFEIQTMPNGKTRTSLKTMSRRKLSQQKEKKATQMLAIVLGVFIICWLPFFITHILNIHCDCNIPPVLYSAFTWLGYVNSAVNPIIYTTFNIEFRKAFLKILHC
Outline: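 HEK293 cells stably expressing human DRD2, pre-treated with PDE inhibitor Ro20-1724 (0.1 mM final) and compound 10 min at room temperature, then stimulated with NKH477 (200nM […]) for 30 min. cAMP read by HTRF (665/620 nm).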

[16] = molecular target: D(2) dopamine receptor (Homo sapiens) (UniProt P14416); test: Dopamine D2 receptor (DRD2) small molecule antagonists, cell-based qHTS assay (AID 1963595; active = well fitted inhibition curve with a large enough effect in the signal ratio in the repeat runs, with a control signal flat; the % refers to the signal ratio)
Outline: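 Antagonist mode in DRD2-HEK293 cells: after compound addition with 0.1 mM Ro20-1724, cells received quinpirole (12 nM) and NKH477 (200 nM) for 30 min at room temperature; HTRF cAMP read after 1 h detection.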

[17] = molecular target: Beta-2 adrenergic receptor (Homo sapiens) (UniProt P07550); test: Adrenergic beta2 receptor (ADRB2) small molecule antagonists, cell-based qHTS assay (AID 1963592); note: series mostly up to about 92 µM; nearly all actives have a fitted effect of over 50% in size
Outline: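 Assay format: CHO-ADRB2 cells, 18-20hr seeding at 37C/5% CO2, then compound plus 1nM isoproterenol agonist mix for 0.5hr RT. Homogeneous time-resolved fluorescence cAMP detection after 1hr, expressed as 665/615 nm ratio.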

[18] = p53 small molecule agonists, cell-based qHTS assay with rat liver microsomes: qHTS cell viability counter screen (AID 1963580); note: nearly all actives have a fitted effect of over 45% in size
Outline: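 Cytotoxicity counter screen: intracellular ATP measured by CellTiter-Glo luminescence in the same wells as the beta-lactamase reporter read, on HCT-116 p53RE-bla cells exposed 16 h at 37 C to compounds with rat liver microsomes and NADPH, each 0.5 mg/mL final.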

Measured: Potency

Cc1cc(C(=C2C=CC(=Nc3ccc(S(=O)(=O)O)cc3S(=O)(=O)O)C=C2)c2ccc(Nc3ccc(S(=O)(=O)O)cc3)cc2)ccc1N
not listed: [17] | [18]
inactive: all other assays above

COc1nc(C)nc(N)n1
not listed: [10] | [15] | [18]
inactive: all other assays above

CC(=O)Oc1cccc2c1C(=O)c1c(OC(C)=O)cc(C(=O)O)cc1C2=O
not listed: [7] | [12] | [13] | [14] | [16]
inactive: all other assays above

Cc1cccc(C(=O)O)c1O
not listed: [10] | [18]
inactive: all other assays above

CCCc1nc(C)c2c(=O)[nH]c(-c3cc(S(=O)(=O)N4CCN(CC)CC4)ccc3OCC)nn12
not listed: [7] | [12] | [13] | [14]
inactive: all other assays above

O=C1CCC(=O)N1Cl
not listed: [11] | [13] | [18]
inactive: all other assays above

CN(C)C(=O)Nc1ccccc1
not listed: [13] | [14] | [18]
inactive: all other assays above

CCCC(=O)OCCC(C)CCC=C(C)C (stereo unspecified)
not listed: [18]
inactive: all other assays above
